Compound activity (PubChem)
Anthrax LF inh2: inhibitors of Bacillus anthracis lethal factor protease. P15917. actives 0.12% (n = 360,000). inhibition, % at 10 µM. multiplex microsphere protease cleavage assay, LF
BoNT-A LC inh2: BoNT A light chain protease inhibition; multiplex microsphere protease substrate cleavage, flow cytometry; actives 0.17% (n = 360,000); inhibition, % at 10 µM
Bead autofluor: counter-screen for toxin protease inhibitors: compound fluorescence | fluorescence intensity (concentration not given with the values) | AID 624483 | compound autofluorescence counterscreen, microsphere flow cytometry; hits give high values | actives 3.1% (n = 360,000); in the data active = fluorescence intensity above about 16000; inconclusive = no clear call, values can overlap the other calls
BoNT F protease: inhibitors of Botulinum neurotoxin F light chain protease; inhibition, % at 10 µM; AID 588497; Multiplex microsphere protease cleavage assay, flow cytometry; actives 0.22% (n = 360,000); in the data active = inhibition above about 35%, passing the limit was not always enough; inconclusive = no clear call, values can overlap the other calls
PriA SSB inh: inhibitors of Klebsiella pneumoniae PriA binding to SSB C-terminal tail. AlphaScreen SSBct-PriA binding, biotinylated peptide. inhibition, % at 33 µM. actives 0.6% (n = 430,000). AID 1272365; in the data active = inhibition mostly above about 37%, no sharp cut-off; inactive = mostly below about 20%
Numbers stand for hits; 0 = inactive; ? = inconclusive; - = not tested or not shown; ! = not confirmed by another sample. Most compounds without a hit are left out; they make up all but 3.1% or so of the library. Cut-off read from the data, not from the text of the source, unless noted: active = inhibition above about 30%; inconclusive = no clear call, values can overlap the other calls; inactive = below that.

SMILES	Anthrax LF inh2	BoNT-A LC inh2	Bead autofluor	BoNT F protease	PriA SSB inh
O=C(COc1ccc(S(=O)(=O)NC2CCCCC2)cc1)N1CCN(c2cccc(Cl)c2)CC1	0	0	22384	0	0
CCCCCCOc1ccc(C(=O)n2cnc(N)n2)cc1	0	0	21741	0	0
CCOC(=O)c1sc(NC(=S)NC(=O)c2ccccc2)c(C(=O)OCC)c1C	0	0	0	0	82!
Cc1ccc(Nc2c([N+](=O)[O-])c(=O)n(C)c3ccccc23)cc1C	0	0	21534	0	0
CCCCn1c(N)c(Sc2ccc(Cl)cc2)c(=O)[nH]c1=O	0	0	19647	0	0
CN(Cc1ccccc1)C(=O)CSc1nnc(-c2ccco2)n1-c1ccccc1	0	0	19956	0	0
COc1ccc([C@@H]2SCCN2S(=O)(=O)c2ccc3ccccc3c2)cc1Br	-	-	-	-	0
N#CC1=C(N)N2C(=C(C#N)C13CCCCC3)SC1CCCCC12O (stereo not drawn)	0	0	22232	0	0
CC1CN(C(=O)Cn2c(S(=O)(=O)C(C)C)nc3ccccc32)CC(C)O1 (stereo not drawn)	-	-	-	-	0
CN(Cc1ccccc1)S(=O)(=O)c1cccc2cccnc12	0	0	24517	0	0
Cc1cc(C)cc(NC(=O)C(=O)NN2CCN(C)CC2)c1	-	-	-	-	0
CC1(C)CN(c2ccccc2)N(Cc2ccc(F)cc2)C1=O	0	0	18014	0	0
O=c1[nH]c(=S)[nH]c(O)c1C=C1C=c2ccccc2=N1	-	-	-	-	0
CCC1S/C(=N/N=C/c2ccco2)N(Cc2ccccc2C)C1=O (stereo not drawn)	40.7	?	0	?	-
Cc1noc(NS(=O)(=O)c2ccc(NC(=O)CSc3nc4c(cc3C#N)CCCCC4)cc2)c1C	0	0	24886	0	0
COC(=O)Nc1sc2c(c1C(=O)NCc1ccco1)CCCC2	0	0	17349	0	0
CCCc1cc(=O)[nH]c(SCc2nc3ccccc3s2)n1	0	0	19993	0	0
COCCn1cc(NC(=O)N2CCC(C(N)=O)CC2)c2ccccc21	-	-	-	-	0
O=C(CC(NCc1ccccn1)C(=O)O)Nc1ccccc1Cl (stereo not drawn)	0	0	0	0	96.6
COc1ccc(S(=O)(=O)c2c(C)cc(C)n(CC(=O)Nc3ccc(OC)cc3OC)c2=O)cc1	-	-	-	-	0
Cc1cc2c(c(Sc3ccccc3)n1)C(=O)OC2	0	0	24407	0	0
O=C(CSc1ccc(Cl)cc1)Nc1cccc2c1C(=O)NC2=O	-	-	-	-	0
Clc1ccc(Nc2ncnc3c2cnn3-c2ccccc2)cc1	0	0	0	0	0
COc1ccc(NC(=O)CN(c2ccc(C)cc2)S(=O)(=O)c2c(C)nn(C)c2C)cc1	0	0	0	0	0
Cc1cc(C)cc(C(=O)N2CCC3(CC2)NCCc2[nH]cnc23)c1	0	0	0	0	94
SMILES	Anthrax LF inh2	BoNT-A LC inh2	Bead autofluor	BoNT F protease	PriA SSB inh
Cc1csc(NC(=O)CCCSc2nc3ccccc3s2)n1	0	0	21652	0	0
C=CCNC(=O)CC(=O)NN=Cc1cccs1	-	-	-	-	0
CNC(=S)N1N=C(c2ccc(C)cc2)CC1c1ccc(Br)cc1 (stereo not drawn)	0	0	23443	0	0
CCOC(=O)/C(=N\Nc1ccccc1)S(=O)(=O)c1ccccc1	0	0	23295	0	-
CSc1ccc(/C=C/C(=O)c2c(O)cc(C)oc2=O)cc1	0	0	0	45	0
O=C(Nc1ccc(Cn2cnc(C(=O)NCc3ccc(F)cc3)c2)cc1)c1ccc(Cl)cc1	-	-	-	-	0
Cc1cc(NC(=O)CCCSc2ccc(NC(=O)c3ccc(F)cc3)nn2)no1	-	-	-	-	0
Fc1ccc(CNc2ncnc3c2cnn3-c2ccccc2)cc1	0	0	0	?	0
COc1cn2c(cc1=O)C(=O)N(CCNC(=O)C1CC1)CC2	-	-	-	-	0
CCOc1ccc(-c2noc(CCCC(=O)NC3CCCCC3)n2)cc1OC	0	0	0	0	0
Cn1nnnc1SCC(=O)Nc1cc(C(=O)O)cc(C(=O)O)c1	0	?	17115	0	0
O=C(/C=C/c1ccc(Cl)cc1)NCCSc1ccccc1	0	?	19211	0	0
CCOC(=O)/C(=C/C=C1\Sc2cc(C)c(C)cc2N1CC)C(C)=O	0	40	16482	0	0
O=C1CC(N2CCN(Cc3ccccc3)CC2)C(=O)N1c1ccc2c(c1)OCCO2 (stereo not drawn)	0	0	0	0	0
CCOC(=O)C(C#N)=NNc1ccccc1C(=O)O	-	-	-	-	0
CCOc1cccc2sc(NC(=O)C3CCCN3S(C)(=O)=O)nc12 (stereo not drawn)	-	-	-	-	0
CCN(CC)S(=O)(=O)c1ccc(Cl)c(C(=O)OC)c1	0	?	17005	0	0
Cc1cccc(NC(=O)c2cc3n(n2)CCCO3)n1	-	-	-	-	0
CN(C)c1ccc(NC(=O)CSc2nnc(-c3cccs3)n2Cc2ccco2)cc1	0	?	22600	0	0
COC(=O)Cc1c(C)c2ccc(OC(C)C)cc2oc1=O	0	0	0	0	0
CCOc1ccc(NN=C(C(=O)OC)C(=O)OC)c([N+](=O)[O-])c1	0	0	0	?	0
CCOC(=O)CSc1nc2ccc(N3CCOCC3)cc2c(=O)n1CCc1ccccc1	-	-	-	-	0
CCOCCCNC(=O)c1c(C)[nH]c(C(=O)OCC)c1C	0	0	16166	0	0
CC(NC(=O)c1ccccc1Br)c1nnc(SCc2ccc([N+](=O)[O-])cc2)n1C (stereo not drawn)	0	0	19315	0	0
O=C(O)c1ccccc1C(=O)Nc1ccc(Oc2ccccc2)cc1	0	0	0	0	0
SMILES	Anthrax LF inh2	BoNT-A LC inh2	Bead autofluor	BoNT F protease	PriA SSB inh
Cc1ccc(-c2ccc(/C=C/C(=O)c3ccccc3)o2)cc1	0	44	0	0	0
O=C(NCc1ccccc1)N1CCn2c(nc3ccccc32)C1	0	0	19281	0	0
COc1ccc(C)c2sc(NC(=O)c3ccc(-c4ccccc4)cc3)nc12	-	-	-	-	0
Cc1cc2nc(-c3cccnc3SCC(=O)NCc3ccco3)[nH]c2cc1C	0	0	22154	0	0
COc1ccc(/C=C2\CC/C(=C\c3ccc(OC)c(OC)c3)C2=O)cc1OC	0	0	0	0	0
COc1cccc(N=Cc2c(O)n(-c3cccc(C)n3)c(=O)c3ccccc23)c1	0	0	0	0	0
COc1ccc(CNc2oc(-c3cccc4ccccc34)nc2C#N)cc1	0	0	19935	0	0
Cc1cc(C)cc(NC(=O)C2CCCN2C(=O)Oc2ccccc2)c1 (stereo not drawn)	0	0	0	0	0
CCn1c(CCNC(=O)c2cccs2)nnc1SCC(=O)Nc1cccc(Cl)c1	0	0	0	0	0
COc1ccc(-c2cc(C(=O)N3CCCc4ccccc43)no2)cc1	0	?	22780	0	0
O=S(=O)(c1ccc(Cl)s1)N1CCN(c2cc3c(nn2)CCCC3)CC1	-	-	-	-	0
Cc1ccc(Cn2ccc(NC(=O)c3cc(-c4ccc(Br)cc4)on3)n2)cc1	0	0	16876	0	0
O=C1NC(=O)C2(Cc3ccccc3N3CCCC32)C(=O)N1c1ccccc1 (stereo not drawn)	0	0	0	0	0
CC(C)C(=O)NCCS(=O)(=O)N1CCN(c2ccccc2)CC1	-	-	-	-	0
COC(=O)c1cc(-c2ccc(Br)cc2)on1	0	0	0	0	0
